Test results from PubChem BioAssay (NCI).
Compounds without any hit were thinned out: in the full panel of roughly 79,000, 15% have a hit. A number with no mark means an inactive call. Activity calls are given as the source filed them. Rule as the data show it: active = growth inhibition above about 70%; inactive = the rest. Where a SMILES comes first, the peptide text is derived from it.

How the values were obtained:
[1] = NCI Yeast Anticancer Drug Screen. Data for the rad50 strain (AID 155);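 also: 0% = growth of vehicle-only cultures of the same strain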; settings: S. cerevisiae rad50 strain growth inhibition; at 50.0 µM; stronger effect = higher value
Method in brief: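 Genetically altered yeast (DNA repair pathway); compound treatment; growth inhibition vs vehicle ctrl.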

[2] = NCI Yeast Anticancer Drug Screen. Data for the mec2-1 strain (AID 157); settings: S. cerevisiae mec2-1 strain, at 50.0 µM, stronger effect = higher value
Method in brief: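 Readout is yeast growth inhibition, normalised to vehicle-treated controls, in the mec2-1 strain exposed to compound.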

[3] = NCI Yeast Anticancer Drug Screen. Data for the sgs1 mgt1 strain (AID 161);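 also: 0% = growth of cultures given vehicle only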; settings: S. cerevisiae sgs1 mgt1 strain, at 50.0 µM, stronger effect = higher value
Method in brief: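 This yeast growth screen uses a strain with defined DNA-repair lesions; compound-treated growth is compared with vehicle-treated growth.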

[4] = NCI Yeast Anticancer Drug Screen. Data for the cln2 rad14 strain (AID 165);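 also: 0% = growth equal to vehicle treated cultures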; settings: S. cerevisiae cln2 rad14 strain, at 50.0 µM, stronger effect = higher value
Method in brief: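 Relative to vehicle controls, growth inhibition of compound-treated cln2 rad14 yeast was recorded.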

[5] = NCI Yeast Anticancer Drug Screen. Data for the bub3 strain (AID 167); settings: S. cerevisiae bub3 mutant strain, at 50.0 µM, stronger effect = higher value
Method in brief: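 Yeast carrying a defined mutation is treated with each compound, and growth is compared with that of vehicle-exposed cells to give inhibition.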

[6] = NCI Yeast Anticancer Drug Screen. Data for the mlh1 rad18 strain (AID 175); settings: S. cerevisiae mlh1 rad18 strain growth inhibition; at 50.0 µM; stronger effect = higher value
Method in brief: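 Test agents were incubated with a yeast strain of defined genotype (DNA damage repair defect). Inhibition of growth was derived by comparison with vehicle-exposed cultures.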

SMILES	growth inhibition [1]	growth inhibition [2]	growth inhibition [3]	growth inhibition [4]	growth inhibition [5]	growth inhibition [6]
C/C(=N/O)c1ccc[nH]1	-3.6%	9%	-5.5%	20.1%	13.2%	0.3%
c1cc2[nH]snc2c2cncc12	12.5%	9.2%	0.25%	-19.1%	-24.1%	6.6%
O=[N+]([O-])c1cccc(S(=O)(=O)SSS(=O)(=O)c2cccc([N+](=O)[O-])c2)c1	16.6%	18.1%	55.9%	20.8%	5.75%	28.2%
CCOC(=O)C(NC(C)=O)C(O)c1ccc(Cl)cc1Cl (stereo unspecified)	18.4%	3.4%	0.05%	-45.9%	-9.4%	19.7%
CC(=O)CC(=O)NCCNC(=O)CC(C)=O	-4.55%	-11.6%	10.3%	6.4%	-4.55%	8.85%
CCOC(=O)C(Cc1cn(S(=O)(=O)c2ccc(C)cc2)cn1)P(=O)(OCC)OCC (stereo unspecified)	-34.5%	-4.45%	-13.4%	14.2%	-16.7%	-14.3%
Clc1ccc(CNc2ncnc3nc(Cl)[nH]c23)cc1	-14.4%	-14.9%	-4.6%	-41.2%	-10.2%	-23.9%
COc1cc(/C=C2\Cc3ccccc3C2=O)cc(OC)c1OC	-13%	-14.8%	-15.8%	18.3%	-14.1%	-13.1%
Cc1nc(C)c(C(=O)NNC(=O)Cc2ccccc2)cc1C(=O)NNC(=O)Cc1ccccc1	-32%	1.35%	-0.9%	15.5%	-5.55%	-32.4%
O=C(O)CC1CCC(CC(=O)O)CC1 (stereo unspecified)	-9.5%	-8.65%	-5.25%	-40.9%	-12.7%	-1.65%
COc1ccc(C(=O)Cc2nc3nnc(N)n3nc2CC(=O)c2ccc(OC)cc2)cc1	-9.35%	2.1%	-0.75%	-0.75%	16.4%	15.7%
O=C1OCC/C1=C\c1ccc(Br)cc1	7.2%	-10.2%	3.3%	-29.6%	7.5%	-1.1%
CC(C)(C)OC(=O)NCS(=O)(=O)N(Cc1ccccc1)Cc1ccccc1	91.8% (active)	89% (active)	51.7%	82.6% (active)	79.4% (active)	89.7% (active)
c1ccc(-c2cc[n+]3c4c2ccc2c(-c5ccccc5)cc[n+](c24)CC3)cc1	78.5% (active)	51.5%	89.6% (active)	73.8% (active)	25.8%	87.2% (active)
CN1CCCNCCN(CCc2ccccn2)CCCN(C)CC1	2.75%	-1.5%	-12.5%	-7.75%	0.15%	6.65%
CC1=NN(C(=O)c2cccnc2)C(=O)C1N=Nc1ccc(S(=O)(=O)Nc2ccccn2)cc1 (stereo unspecified)	25.6%	-8.75%	4.75%	11.4%	-1.6%	1.8%
COc1ccccc1/C=C/c1nc2ccccc2o1	47.6%	19.7%	56.1%	13.6%	59.8%	53%
OC(c1ccccc1)c1ccc2c(c1)CCC2 (stereo unspecified)	3.55%	-8.65%	-6.1%	-25.1%	-18%	5.3%
CC(=O)c1ccc(N2C(=O)C/C(=C/c3ccccc3O)C2=O)cc1	16.1%	0.05%	9.3%	-20.9%	5.2%	16.6%
CC(=O)Nc1cc(N)cc(C(=O)O)c1	37%	-0.9%	9.15%	9.75%	-33.9%	-7.5%
CN(CCOc1ccccc1)Cc1ccccc1	33.1%	7.15%	50.7%	31.3%	40.1%	34.4%

SMILES	growth inhibition [1]	growth inhibition [2]	growth inhibition [3]	growth inhibition [4]	growth inhibition [5]	growth inhibition [6]
CCOC(=O)CCCCCC#N	1.35%	-18.4%	-6.1%	-1.75%	-9.5%	-0.15%
N#C/C(=C\c1ccc(Cl)cc1)C(=O)c1ccccc1	9.4%	12.8%	29.8%	20.9%	6.95%	22.7%
CC(C)CC(N)C(=O)NC(C)C(=O)NC(CC(C)C)C(=O)O (stereo not drawn) (H-Leu-Ala-Leu-OH; configuration not given here)	5.95%	21.4%	10.9%	1.9%	0.5%	-3.1%
COc1c(C(=O)O)[nH]c(=O)[nH]c1=O	4.85%	-30.1%	5.8%	-5.65%	-14.3%	-5.5%
CSc1cccc(N)c1	-23.6%	-12.4%	-46.1%	6.1%	-6.8%	-5.65%
COC1(OC)CC2C(=O)N(Cc3ccccc3)C1C(S(=O)(=O)c1ccccc1)C2C(C)S(=O)(=O)c1ccccc1 (stereo unspecified)	14.1%	-0.55%	-24%	-35%	-26.7%	5%
CC(=O)c1cccc(NC(=O)Nc2cccc3ccccc23)c1	0.45%	5.7%	14.9%	2.75%	15.7%	2.7%
Cc1ccc(S(=O)(=O)N/N=C/c2cc(I)cc(I)c2O)cc1	99.5% (active)	99.3% (active)	99.2% (active)	99.4% (active)	98.3% (active)	99.1% (active)
Cc1ccc(NC(=O)c2ccco2)c(C)c1	-2.3%	-2.55%	5.05%	2.65%	8.4%	-3.1%
CC(=O)CCC(=O)CCC(C)=O	-0.05%	30.4%	6.05%	-1.85%	29.1%	-2.7%
NC(=O)Cc1c[nH]c2ccccc12	39.7%	-3.95%	14.3%	-37.2%	33.4%	48.6%
C#CC(C)(O)CCCCCC (stereo unspecified)	3.7%	16.4%	12%	-4.05%	35%	-7.1%
COc1cc([N+](=O)[O-])ccc1NC(=O)Nc1ccc(Cl)cc1[N+](=O)[O-]	-4.8%	28.1%	24.6%	-12.6%	29.4%	27.1%
CC(=Nc1ccc(C)cc1N)c1c(O)cc(C)oc1=O	-8.75%	-7.5%	-11.4%	-32.6%	1.3%	-5.85%
Cc1cc(C)c2c(c1)CSCc1cc(C)cc(C)c1-2	15.7%	-2.65%	19.1%	10%	1.05%	16.1%
CCOC(=O)Oc1cc2c(ccn2C)c2c1c1ccccc1n2C(=O)OCC	2.25%	-1.8%	-26.6%	8.9%	13.6%	0.4%
CNC(=O)c1cc2nc3ccccc3c(=O)n2c2ccccc12	-46.3%	-54%	-25.1%	-20.6%	-7%	-31.1%
Oc1c(N=Nc2ccccc2)c2ccccc2c2ccc3ccccc3c12	-23.3%	-13.7%	-7.6%	-15.9%	-8.2%	6.85%
COC(=O)c1ccc(C=O)[nH]1	8%	-22.1%	0.55%	-10.5%	4.7%	7.25%
Nc1c(Cl)cc(C(=O)NC2CC2)cc1Cl	-13.1%	-27.8%	-11.2%	-4.8%	-26.6%	-24.9%
